Bioassay records deposited in PubChem by The Scripps Research Institute Molecular Screening Center.
ssDAF-12 act: S. stercoralis DAF-12 activation, primary screen; HEK293 ssDAF-12/GRIP1 lit1-tk-luc reporter, luminescence; % of 3 µM dafachronic acid response; activation, % at 6.8 µM; hit rate 1% among 370,000;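 active = activation above the mean over all tested compounds plus 3 SD, cut at about 0.9% in these data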
hcDAF-12 act: H. contortus DAF-12 activation, primary screen; HEK293 hcDAF-12 lit1-tk-luc reporter, luminescence; 0% DMSO, 100% Δ7-dafachronic acid; activation, % at 6.8 µM; hit rate 1.4% among 370,000; AID 652067;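 active = activation above the mean of all tested compounds plus 3 SD, cut at about 5.5% in these data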
hgDAF12 agonist: activates the H. glycines DAF-12 receptor ligand-binding domain; HEK293 GAL4-hgDAF12 UAS-luciferase reporter, agonist luminescence; normalized to butyrate control; activation, % at 6.8 µM; hit rate 1.8% among 370,000; AID 687014;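 active = activation above a cutoff set at the mean of all screened compounds plus 3 SD, cut at about 10% in these data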
DAX1 inh-1: blocks DAX1 repression of SF-1 activated StAR promoter; HEK293T StAR-luciferase reporter, SF-1/DAX-1 repression relief; inhibition, % at 6.8 µM; hit rate 1.1% among 370,000;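 active = inhibition above the mean over all tested compounds plus 3 SD, cut at about 3.6% in these data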;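 also: higher inhibition means more luminescence from relief of DAX-1 repression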
DAX1 inh-2: inhibits human nuclear receptor DAX1; P51843; HEK293 Gal4-DAX1 luciferase reporter, luminescence; inhibition, % at 6.75 µM; hit rate 0.99% among 340,000;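 active = inhibition above the mean over all tested compounds plus 3 SD, cut at about 4.2% in these data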;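 also: inhibition shows as a rise in luminescence from relieved DAX1 repression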
Target sequence (P51843 207-470 limits assumed): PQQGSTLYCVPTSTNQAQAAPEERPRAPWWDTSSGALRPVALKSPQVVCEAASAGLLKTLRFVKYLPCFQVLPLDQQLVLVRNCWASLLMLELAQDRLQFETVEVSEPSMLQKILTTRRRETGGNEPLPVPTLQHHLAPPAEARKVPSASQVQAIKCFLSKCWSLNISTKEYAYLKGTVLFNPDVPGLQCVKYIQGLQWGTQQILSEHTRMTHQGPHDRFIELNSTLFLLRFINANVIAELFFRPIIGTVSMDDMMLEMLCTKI
Of the large screens only hits and unclear results are named; the others gave an inactive call. A selection: hits, their analogues and other compounds. The true share with any hit is near 4.1%.

Cc1ccc(-n2nnc(-c3cc4ccccc4nc3Cl)n2)cc1	ssDAF-12 act 1.4
CCOc1ccc2nc(NC(=O)c3ccc(OCC4CCCO4)cc3)sc2c1 (stereo not drawn)	none
COC(=O)c1ccc2c(c1)NC(=O)C(N(CC(C)C)CC(C)C)S2 (stereo not drawn)	DAX1 inh-2 5.1
COc1cc2c(c(OC)c1OC)C1(CCCCC1)CC2NC(=O)c1ccncc1 (stereo not drawn)	none (no result: DAX1 inh-2)
Cc1nc2c(-c3ccc(F)cc3)cnn2c(N)c1-c1ccc(F)cc1	DAX1 inh-2 4.3
O=C(Nc1ncc(Cc2cccc(Cl)c2)s1)c1cccs1	none
COc1ccc2cc(CCOC3CCCCO3)ncc2c1 (stereo not drawn)	hcDAF-12 act 6.5
CCSc1ncnc2c1oc1ccccc12	none
O=C(CCCN1C(=O)c2ccccc2C1=O)Nc1nc2ccccc2[nH]1	DAX1 inh-2 4.8
COc1ccc2nc(NC(=O)CSc3nc(C)cc(C)n3)sc2c1	none
C=CCn1c(SCC(C)=O)nnc1-c1ccc2ncccc2c1	DAX1 inh-2 4.9
O=P(OC1CCCCC1)(OC1CCCCC1)C(O)c1cccnc1 (stereo not drawn)	hcDAF-12 act 5.9
COc1ccc2cc(C(=O)NCc3ccco3)c(=O)oc2c1	hgDAF12 agonist 10
O=C(CCCc1ccccc1)Nc1ccccc1[N+](=O)[O-]	DAX1 inh-2 5.0
Cc1ccc2cc3cc(C(=O)N4CCCCC4C)oc3nc2c1 (stereo not drawn)	ssDAF-12 act 1.0, hcDAF-12 act 5.9, hgDAF12 agonist 12.1, DAX1 inh-1 4.2
Cc1cc(Cl)ccc1OCc1nnc2n1CCCCC2	none
CN(C)C(=O)c1nc2ccccc2s1	hcDAF-12 act 6.5
CC(C)(C)n1ncc2c(=O)n(CC(=O)Nc3ccc(Cl)cc3)cnc21	none
Cc1ccc(Oc2ccc(NC(=O)c3ccco3)cc2)cc1	none
CCC(C)c1ccc(NC(=O)c2ccco2)cc1 (stereo not drawn)	hgDAF12 agonist 11.3
CC1(c2ccccc2)NC(=O)N(CC(=O)NC(=O)NC2CCCC2)C1=O (stereo not drawn)	none
Nc1nccnc1C(=O)N/N=C/c1ccco1	DAX1 inh-2 6.9
Nn1c(-c2ccccn2)nnc1-c1ccccn1	none
COc1ccc(S(=O)(=O)N2CCN(Cc3c[nH]c4ccccc34)CC2)cc1	none
CC(C)C[C@@H]1COc2cccc(N3CCC[C@H]3CO)c2S(=O)(=O)N1	DAX1 inh-1 3.6 (no result: DAX1 inh-2)
Cc1cccc(C)c1OCc1nnc(SCC(=O)O)n1-c1c(C)cccc1C	none (no result: DAX1 inh-2)
Cc1cccc(Cc2nnc(CCC(=O)N(CC3CC3)CC3CCCO3)o2)c1 (stereo not drawn)	hgDAF12 agonist 12
COc1ccc(/C=C(\NC(=O)c2ccc(C)cc2)C(=O)NCCCn2ccnc2)cc1OC	none
CCNC(=O)C1CCCN(C(=O)c2ccc3c(c2)OCO3)CC1 (stereo not drawn)	none (no result: DAX1 inh-2)
Cc1ccc(N2C(=O)N(CC(=O)Nc3ccc(C)cc3[N+](=O)[O-])C(=O)C2C)cc1 (stereo not drawn)	DAX1 inh-1 3.6
O=C1C2C3C=CC(C4CC34)C2C(=O)N1/N=C/c1ccc([N+](=O)[O-])s1 (stereo not drawn)	none
Cc1ccc(-c2cc(C(=O)NN=Cc3ccc(F)cc3)[nH]n2)cc1C	hgDAF12 agonist 11 (no result: DAX1 inh-2)
O=C(O)COCc1nc2ccccc2s1	none
CCOC(=O)Cc1csc(NC(=O)c2cnc3sc(C)cn3c2=O)n1	hcDAF-12 act 6.3
Cc1ccnc(NC(=S)N2CCN(c3cccc(C(F)(F)F)c3)CC2)c1	none
CN(C)c1nc(N/N=C/c2c[nH]c3ccccc23)nc(N2CCOCC2)n1	ssDAF-12 act 1.2
O=C1C2C3c4ccccc4C(c4ccccc43)[C@@H]2C(=O)N1c1nc(-c2ccccc2)cs1 (stereo partly drawn)	DAX1 inh-2 5.0
O=C(CSc1ccccn1)c1ccc(F)cc1	none
COc1cccc(C(=O)N(C)C(C)c2nc3ccccc3s2)c1 (stereo not drawn)	none
Cc1nnc(SCC(=O)NNC(=O)c2ccc(F)cc2)n1Cc1ccccc1	ssDAF-12 act 1.4, DAX1 inh-2 4.5
C/C(=N\NC(=S)NCC(C)(C)C)c1cc(F)cc(F)c1O	DAX1 inh-2 4.7
Cc1nnc(SCc2cnc(-c3ccc(C(C)C)cc3)s2)n1C	ssDAF-12 act 1.5, hcDAF-12 act 6.0, hgDAF12 agonist 12
